Source: PubChem BioAssay (National Center for Advancing Translational Sciences (NCATS))
SMN2 splice enh = enhancers of SMN2 splice variant expression; HEK293 SMN2-luciferase splicing reporter, luminescence, 30-36 h; AID 1458; Potency, µM (highest dose often 46.1 µM), for the others: at the highest dose activity change, positive = activation, most hits filed as activators; 210,000 tested, 2.8% active; further: % of control where 0% means no effect; nearly all actives have a fitted effect of over 55% in size
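HEK293 cells carry an SMN2 minigene-luciferase reporter in which exon 7 inclusion puts luciferase in frame. Cells were seeded at 2000 cells/well, attached for 10-12 hours, then exposed to compounds for 30-36 hours at 37C before ONE-Glo luminescence.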
Rab9 prom act = Rab9 promoter activation | Huh7 Rab9 promoter-luciferase reporter, luminescence, 24 h | Potency, µM (top dose mostly 9.22 µM), without a hit: at the highest dose activation, negative = inhibition, most hits filed as activators | 320,000 tested, 2.8% active | AID 485297; further: % of control where 0% means no effect; nearly all actives have a fitted effect of over 60% in size
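Cell-based reporter: Huh7 stable for Rab9 promoter-driven luciferase, plated in reduced-serum medium with 10% FBS at 1500 cells/well, compound-treated 24 h at 37 °C, luminescence read after 10 min reagent.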
NPC1 promoter act = activates the NPC1 promoter; Potency, µM (highest dose often 9.22 µM), without a hit: at the top dose activation, most hits filed as activators; Huh7 NPC1 promoter luciferase reporter, 24 h; 320,000 tested, 2.4% active; further: % of control where 0% means no effect; nearly all actives have a fitted effect of over 60% in size
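Cells: Huh7 expressing luciferase under the NPC1 promoter, 1500/well. Seeded 2 h, compound added, incubated 24 h at 37 °C. Luciferase reagent, 10 min ambient, then luminescence.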
ELG1 repair inh = ELG1-dependent DNA repair inhibition | HEK293T ELG1-luciferase reporter, luminescence, 16 h; DNA damage induced by 5-fluorouridine | Potency, µM (titrated, usually from 46.1 µM), without a hit: top-dose activity change, negative = inhibition, most hits filed as inhibitors | 330,000 tested, 2.3% active | AID 504467; further: on the % scale 0 is the no-effect control and ±100 the full control effect; nearly all actives have a fitted effect of over 55% in size
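Reporter activity after DNA damage by 5-fluorouridine is monitored. Compound-treated cells incubate 16 hr at 37 °C, then ONE-Glo is added for 30 min before luminescence reading.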
FLuc modulator = inhibits or activates purified firefly luciferase, miR-21 counter-screen. P08659. purified FLuc, Km substrates, luminescence inhibition. Potency, µM (highest dose often 57.5 µM), inactives show at the top dose activity change, negative = inhibition, hits mostly inhibitors. 360,000 tested, 6.9% active;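 further: plate controls were vehicle for no effect and reference inhibitor for full effect; nearly all actives have a fitted effect of over 55% in size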
Target sequence (P08659 whole entry, looked up): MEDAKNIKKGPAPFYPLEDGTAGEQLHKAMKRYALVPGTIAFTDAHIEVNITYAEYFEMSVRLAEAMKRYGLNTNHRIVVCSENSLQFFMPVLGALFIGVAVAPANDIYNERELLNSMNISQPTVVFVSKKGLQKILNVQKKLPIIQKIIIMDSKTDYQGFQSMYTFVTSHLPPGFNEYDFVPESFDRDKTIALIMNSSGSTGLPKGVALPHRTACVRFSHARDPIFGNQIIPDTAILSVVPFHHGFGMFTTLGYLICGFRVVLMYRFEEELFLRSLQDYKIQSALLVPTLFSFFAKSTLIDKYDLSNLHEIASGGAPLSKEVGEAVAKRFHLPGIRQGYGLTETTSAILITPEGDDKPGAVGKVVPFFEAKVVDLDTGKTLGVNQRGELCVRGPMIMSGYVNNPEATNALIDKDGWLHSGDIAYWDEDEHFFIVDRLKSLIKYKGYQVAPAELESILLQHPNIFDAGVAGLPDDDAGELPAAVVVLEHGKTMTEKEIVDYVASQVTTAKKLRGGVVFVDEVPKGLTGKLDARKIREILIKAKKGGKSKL
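Purified P. pyralis luciferase (10nM final) with 10uM D-luciferin and 10uM ATP (Km levels) in 50mM Tris acetate pH 7.5, 10mM Mg acetate, 0.01% Tween-20, 0.05% BSA; qHTS 6-point titration, ~60 µM downward; luminescence read.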
ELG1 genotox = genotoxicity induction in ELG1-luciferase HEK293T cells; HEK293T ELG1-luciferase reporter, luminescence, 16 h; Potency, µM (series often up to 46 µM), without a hit: at the top dose activity change, positive = activation, usual class: activators; AID 504466; 330,000 tested, 1.3% active; further: % of control where 0% means no effect; nearly all actives have a fitted effect of over 60% in size
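DMSO vehicle served as control against compound-treated ELG1-luciferase HEK293T cells; exposure lasted 16 hr at 37 °C and 5% CO2, followed by ONE-Glo luminescence detection after 30 min.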
* marks the source's active call; other numbers are inactive results; u = inconclusive; x = no result given; [ ] = another dose, or the depositor's remark. A selection: hits, their analogues and other compounds. The true share with any hit is near 9.3%. The call rests on the fitted dose curve; in most records, active means well fitted curve in the direction sought with a large enough effect; inconclusive means small, poorly fitted or top-dose-only effect, or another doubt; inactive means no such curve, though single readings can be large; an effect the other way counts as inactive or inconclusive. Potency means the concentration at half of the fitted maximal effect.

SMILES	SMN2 splice enh	Rab9 prom act	NPC1 promoter act	ELG1 repair inh	FLuc modulator	ELG1 genotox
Cc1ccc(C)c(S(=O)(=O)N2CCN(C(=O)CCNC(=O)c3ccc(Br)cc3)CC2)c1	x	-1%	-13%	u	7%	-5%
O=C(O)c1cccc(Nc2c3ccccc3nc3ccccc23)c1	x	15%	5%	-10%	-18%	5%
Cc1ccc(N(CC(=O)NCc2cccnc2)S(C)(=O)=O)cc1C	6%	-7%	-1%	26%	1%	-1%
CC(C)Sc1cc(N2CCOCC2)nc(-c2ccc(Cl)cc2)n1	-18%	-1%	1%	1%	1%	2%
CCCOc1ccc(-c2nc(=S)[nH][nH]2)cc1	13µM*	u	28%	u	u	u
CCOc1ccc(-c2cc(C(=O)NCCCN3CCN(CC)CC3)c3ccccc3n2)cc1	7%	17%	15%	u	8.5µM*	9%
Cc1cccc(C#Cc2ccccc2)n1	13µM*	5µM*	5.8µM*	u	6µM*	8.2µM*
COc1cccc(/C=N/NC(=O)C(=O)N2CCCC2)c1O	-48%	11%	7%	u	15µM*	u
COc1cc(SC)ccc1C(=O)N1CCN(c2ccc(O)cc2)CC1	0%	-5%	1%	21µM*	-10%	0%
CCc1[nH]nc2c1C(C1C=CCCC1)C(C#N)=C(N)O2 (centres undefined)	-20%	-4%	-9%	u	0%	-6%
COc1ccccc1C(=O)C1CCCN(C(=O)c2cc(CC(C)C)nc(C)n2)C1 (centres undefined)	x	-15%	2%	4%	3%	0%
COc1cc(/C=N/NC(=O)c2ccncc2)ccc1OC(=O)c1ccccc1Cl	-1%	-12%	-6%	-6%	u	-3%
Cc1ccc(-c2cnn3c(N4CCOCC4)cc(C)nc23)cc1	x	-14%	-11%	u	0.48µM*	u
COc1ccccc1-c1ccc(SCc2ccc(F)cc2)nn1	11%	24%	16%	-7%	24µM*	5%
O=C(N/N=C\c1cn[nH]c1-c1ccccc1)c1cccnc1	-13%	-6%	-3%	2%	u	-2%
COc1cccc2cc(C(=O)Nc3ccc(C)cc3)c(=O)oc12	14%	x	x	x	0.38µM*	x
CCOc1ccc(N=Nc2ccc(O)c3ncccc23)cc1	x	1%	-13%	u	-13%	u
c1ccc2c(c1)oc1c(NCC3CCCO3)ncnc12 (centres undefined)	0%	11%	-4%	u	17µM*	2%
CCOc1ccc(OCCSc2nc3ccccc3o2)cc1	4%	-2%	7%	u	-18%	10%
O=C(COc1ccc(Cl)cc1)N/N=C/c1cccc2cccnc12	x	-2%	-1%	u	2%	-1%
CCOc1cccc(-c2nnc3sc(-c4cc(OC)c(OC)cc4OC)nn23)c1	-6%	-2%	-1%	-2%	0%	4%
CCOC(=O)C1CCN(C(=O)c2nn(-c3ccc(OC)cc3)c(=O)c3c2c2ccccc2n3C)CC1	-3%	x	x	x	2%	x
Cc1ccc(-c2nnc(Nc3ccc4c(c3)OCO4)c3ccccc23)cc1S(=O)(=O)NCCO	-16%[1.84 µM]	16%	0%	u	15µM*	-1%
COCC(C)n1c(C)cc(C(=O)CSc2nc3ccccc3c(=O)[nH]2)c1C (centres undefined)	-42%	21%	13%	16µM*	u	-7%
CCCN(CC(=O)Nc1ccccc1C)C(=O)c1ccc2c(c1)S(=O)(=O)N=C1CCCCCN12	x	7%	-2%	17%	-1%	1%
SMILES	SMN2 splice enh	Rab9 prom act	NPC1 promoter act	ELG1 repair inh	FLuc modulator	ELG1 genotox
c1ccc(N2CC3CCc4ccccc4C3=N2)cc1 (centres undefined)	x	3.2µM*	u	u	8.5µM*	u
O=C1CC(c2ccco2)CC(O)=C1C=Nc1ccc(Br)cc1 (centres undefined)	7%	-9%	-4%	-1%	-4%	1%
O=C(CCSc1ccccc1)N1CCCC1	11µM*	2.8µM*	2.5µM*	u	17µM*	u
COc1ccc(-c2nn(-c3ccccc3)cc2CO)cc1	-44%	u	3%	u	u	u
CCC/C(C)=N/NC(=O)c1ccccc1O	0%	-4%	-5%	12%	u	-1%
Cc1ccccc1OCC(=O)N/N=C1\CCOc2c(C)cccc21	12%	u	27%	u	3%	6%
CCn1c(=O)cc(SCC(=O)Nc2cc(OC)c(OC)c(OC)c2)c2ccccc21	-2%	4%	0%	0%	-2%	4%
O=c1cc[nH]c2cccc(Cc3ccccc3)c12	-7%	0%	0%	-11%	-20%	-1%
CCCCNC(=O)Nc1nc2ccccc2s1	11µM*	1.4µM*	2.5µM*	u	11µM*	u
CCn1c(-c2cc(-c3ccc(C)c(C)c3)nc3ccccc23)n[nH]c1=S	x	3%	-2%	u	3µM*	9%
CCc1cc2cc(C(=O)Nc3ccccc3F)sc2s1	u	1.8µM*	2.2µM*	u	0.76µM*	1.2µM*
CN1CCN(C(=O)c2ccccc2-c2nc(-c3ccc(Cl)cc3)no2)CC1	x	1%	3%	-15%	5%[2.3 µM]	-7%
Cc1ccc(OCCOCCOc2cccc3cccnc23)c(Br)c1	-14%	-3%	0%	2%	u	-3%
Cc1ccccc1C(=O)O/N=C(\N)Cc1cccs1	x	u	u	u	12µM*	u
Cn1c(CS/C(N)=N/N=C/c2ccccc2)c(Br)c(=O)n1-c1ccccc1	2%	22%	9%	20%	15µM*	3%
CCOc1ccc(C(=O)NCCc2csc(-c3cccc(C)c3)n2)cc1	x	x	x	x	17µM*	x
Cc1onc(-c2c(F)cccc2Cl)c1C(=O)Nc1nnc(C2CC2)s1	-19%	-2%	-1%	-30%	-2%	-7%
CN(C)c1ccc(NC2=C(Cl)C(=O)c3ccccc3C2=O)cc1	-83%	-41%	1%	u	7.6µM*	u
CCn1c(SCC(=O)N2CCCC2)nnc1-c1ccc(N)cc1	1%	-3%	-7%	-4%	8%	-1%
NC(=S)Nc1ccc(F)c(F)c1F	x	0%	0%	2%	-1%	0%
CC(=O)Nc1ccc(N=Cc2c(O)c(C(=O)Nc3ccccc3)cc3ccccc23)cc1	-8%	22%	12%	u	0.67µM*	-3%
